From the supplement of paper PMC10681739 come the findings set out here.

The target of experiment [1] is T1, ETS1 (UniProt P14921).
T1 sequence: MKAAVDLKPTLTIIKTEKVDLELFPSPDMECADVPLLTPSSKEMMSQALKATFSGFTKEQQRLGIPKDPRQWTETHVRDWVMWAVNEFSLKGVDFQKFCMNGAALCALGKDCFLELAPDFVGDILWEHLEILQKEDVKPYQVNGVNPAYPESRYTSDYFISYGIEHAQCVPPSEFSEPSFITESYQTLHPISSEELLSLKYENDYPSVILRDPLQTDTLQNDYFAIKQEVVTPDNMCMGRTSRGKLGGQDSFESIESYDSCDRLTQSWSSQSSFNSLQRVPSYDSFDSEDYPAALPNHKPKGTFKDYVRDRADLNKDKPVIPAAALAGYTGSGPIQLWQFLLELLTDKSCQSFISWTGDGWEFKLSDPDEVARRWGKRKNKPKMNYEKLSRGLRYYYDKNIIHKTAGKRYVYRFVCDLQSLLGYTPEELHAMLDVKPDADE
Kind of experiment: ETS1 binding intensity (PBM fluorescence), ETS1 alone (arbitrary fluorescence units); higher = stronger binding. To be noted: ETS1 concentration 1 nM; RUNX1 concentration 0 nM.

Experiment [2] deals with T1, ETS1. As to the kind of experiment: ETS1 binding intensity (PBM fluorescence) in presence of RUNX1, normalised to ETS1-only experiment (arbitrary fluorescence units); higher = stronger binding. To be noted: ETS1 concentration 1 nM; RUNX1 concentration 25 nM.
The target of the next experiment is RUNX1 (UniProt Q01196). Kind of experiment: RUNX1 binding intensity (PBM fluorescence) in presence of ETS1, normalised to RUNX1-only experiment (arbitrary fluorescence units); higher = stronger binding. The settings on record: RUNX1 concentration 2 nM; ETS1 concentration 25 nM. The method, then: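 Cooperative gcPBM on 36-bp genomic probes with neighbouring ETS1 and RUNX1 sites. Recombinant human RUNX1 (2 nM) was incubated alone or with ETS1 (25 nM) and detected with anti-RUNX1 antibody plus Alexa488 secondary. Values are medians over 4 replicate spots; the RUNX1+ETS1 data were normalised to the RUNX1-only data. The probes sit in constant array flanks that are not printed.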
RUNX1, sequence (Q01196 whole entry): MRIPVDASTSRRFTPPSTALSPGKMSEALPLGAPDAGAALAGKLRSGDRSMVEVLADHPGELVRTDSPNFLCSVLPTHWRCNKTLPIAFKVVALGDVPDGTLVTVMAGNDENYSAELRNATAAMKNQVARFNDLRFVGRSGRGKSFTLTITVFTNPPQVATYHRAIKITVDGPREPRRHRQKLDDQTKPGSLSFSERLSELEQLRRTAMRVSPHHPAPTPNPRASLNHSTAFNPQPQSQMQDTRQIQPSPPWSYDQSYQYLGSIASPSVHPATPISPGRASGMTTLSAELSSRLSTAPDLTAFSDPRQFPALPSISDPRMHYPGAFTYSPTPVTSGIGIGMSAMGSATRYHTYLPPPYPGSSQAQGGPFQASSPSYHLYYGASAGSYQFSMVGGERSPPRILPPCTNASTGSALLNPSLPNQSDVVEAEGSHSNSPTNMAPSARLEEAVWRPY
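Wherever RUNX1 binding intensity (PBM fluorescence) in presence of ETS1, normalised to RUNX1-only experiment is given: Full-length recombinant human ETS1 or RUNX1 bound to double-stranded 36-bp genomic probes on microarrays, detected by protein-specific primary antibody and Alexa488 secondary, spot fluorescence as median of four replicate spots.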

Turning to TCCCCTTTCCGGGAAGGGTTGGGGATCTGACCACGT, the ETS1 binding intensity with ETS1 [1] came to 437; in the experiment with ETS1 [2], 498. Besides, the RUNX1 binding intensity in the experiment with RUNX1 was 1320.

GCAGAGAGGAAGTGTGGGGGTGGAGGAGGCCGCAGA: the ETS1 binding intensity in the experiment with ETS1 [1] stood at 681; with ETS1 [2] it was 973. Besides, the RUNX1 binding intensity with RUNX1 came to 1000.

Regarding CAACACAGGATGTGCAGTATTATACCGCAAAGCACT, the ETS1 binding intensity with ETS1 [1] was found to be 1710; with ETS1 [2], 6950. The RUNX1 binding intensity with RUNX1 was 2070.

Turning to GGGCTCCCAGAAGGATGTGGTTTCTGAGTACGTTGG, the ETS1 binding intensity is 582 in the experiment with ETS1 [1] and 3520 with ETS1 [2]. In addition, the RUNX1 binding intensity with RUNX1 is 1260.

Take GATCTTCCTGCAACCCCCCGAGACAACCACCGAACA: the ETS1 binding intensity with ETS1 [1] amounted to 854; with ETS1 [2] it was 887. In addition, the RUNX1 binding intensity with RUNX1 turned out to be 1400.

With TTTGCTGCAGAAGGATGTGGTTTATTCAGGTTTGAC, the ETS1 binding intensity in the experiment with ETS1 [1] is 676; with ETS1 [2] it was 3620. In the experiment with RUNX1, the RUNX1 binding intensity stood at 1270.

As for AGGTTGAAAGCACTTCCGCTGCGGCCCCCGTAGGAA, the ETS1 binding intensity in the experiment with ETS1 [1] worked out at 3040; in the experiment with ETS1 [2], 3460. In addition, in the experiment with RUNX1, the RUNX1 binding intensity was determined as 1520.

For CGGGACCTGTTTCCTTGGGAACCACAAGATAAGACC, the ETS1 binding intensity in the experiment with ETS1 [1] was 407; with ETS1 [2], 520. Also, the RUNX1 binding intensity with RUNX1 is 892.

For TGGCAGCCACATCCTGCCTGTGGCTAGGTCAACCCA, the results for the ETS1 binding intensity with ETS1 [1] and in the experiment with ETS1 [2] were 1220 and 1290, respectively. Also, the RUNX1 binding intensity with RUNX1 worked out at 3730.

As to CCCGGAGGACGTCCGGCCTCTGTGAGCCGCAACCTT, the ETS1 binding intensity with ETS1 [1] stood at 440; with ETS1 [2], 561. The RUNX1 binding intensity in the experiment with RUNX1 was 1370.

Regarding AACCTCCGACTTCCGGCCGCGCAGCGGTGGGCTGAG, the ETS1 binding intensity in the experiment with ETS1 [1] turned out to be 3900; with ETS1 [2], 4280. In addition, the RUNX1 binding intensity with RUNX1 turned out to be 1970.

Turning to GCGAGAGGGAGGAAGTGACTCACCAACCACAACAAA, the ETS1 binding intensity turned out to be 1480 with ETS1 [1] and 5020 in the experiment with ETS1 [2]. In addition, the RUNX1 binding intensity with RUNX1 was determined as 1220.

As for GGTCTCTGCTTCCGGTCCTTGTGGTAGCACCTCTGT, the ETS1 binding intensity with ETS1 [1] was 4510; with ETS1 [2], 5180. Besides, the RUNX1 binding intensity with RUNX1 was 2710.

Take GTCTTTCACTCCACTTCCGCCCCCACAAAACATACA: the ETS1 binding intensity with ETS1 [1] is 2850; in the experiment with ETS1 [2], 3620. Also, the RUNX1 binding intensity in the experiment with RUNX1 came out at 6600.

For the sequence TACAGGAACTTCCTGCGCGGCTGCTGTGGTTGCGAG, the ETS1 binding intensity in the experiment with ETS1 [1] worked out at 794; with ETS1 [2] it was 1350. Moreover, the RUNX1 binding intensity with RUNX1 amounted to 1680.

As to AAGGGAGCCGCCCGGAAACCGCGCGGCAAAGATGCC, the ETS1 binding intensity with ETS1 [1] stood at 1560; with ETS1 [2], 2940. The RUNX1 binding intensity with RUNX1 is 1050.

ATGGGTACAGGATTTCCTTTTGTGGTGATGAAAATG: the ETS1 binding intensity amounted to 697 with ETS1 [1] and 1030 with ETS1 [2]. Moreover, in the experiment with RUNX1, the RUNX1 binding intensity was found to be 1200.

With ACTTACTTCCCGACGTCACAGCCACCGAAACCACAG, the ETS1 binding intensity worked out at 468 with ETS1 [1] and 464 in the experiment with ETS1 [2]. Moreover, the RUNX1 binding intensity in the experiment with RUNX1 worked out at 2090.

Turning to CGACTTCCGTCCCTGGGTGGGATCGAACCACCAACC, the values for the ETS1 binding intensity in the experiment with ETS1 [1] and with ETS1 [2] were 532 and 540, respectively. Moreover, in the experiment with RUNX1, the RUNX1 binding intensity was 2780.

As to CAGTCAAGAGGAAATTATAAACCACTGCCTCTTTGA, the values for the ETS1 binding intensity in the experiment with ETS1 [1] and in the experiment with ETS1 [2] were 599 and 744, respectively. Further, the RUNX1 binding intensity with RUNX1 was 909.

For CTGTGCGAGGCAGGATGTGGTCTCCCGCCACCAGGG, the results for the ETS1 binding intensity with ETS1 [1] and with ETS1 [2] were 5450 and 13800, respectively. For the same sequence, the RUNX1 binding intensity in the experiment with RUNX1 turned out to be 3160.

In the case of TTTATCATGAATGCAGGATGTGGGCAAACTCGCATC, the ETS1 binding intensity in the experiment with ETS1 [1] is 2340; in the experiment with ETS1 [2], 6100. In addition, the RUNX1 binding intensity with RUNX1 was determined as 1060.

Consider CAAAAGTGCTTCCTCTCGAGGGGTTGTGGTTCTTAC, for which the results for the ETS1 binding intensity with ETS1 [1] and in the experiment with ETS1 [2] were 396 and 520, respectively. For the same sequence, in the experiment with RUNX1, the RUNX1 binding intensity was determined as 1070.

In the case of CTCTGAGCAGGAAGTGACAAAACCACGCAGGGCAGG, the ETS1 binding intensity with ETS1 [1] was 3150; in the experiment with ETS1 [2], 6770. Moreover, the RUNX1 binding intensity with RUNX1 was 1160.

Take CACCTGCAGTGAAGAGGATGTGGGCAAAGATTATGC: the values for the ETS1 binding intensity with ETS1 [1] and with ETS1 [2] were 1350 and 2180, respectively. Besides, the RUNX1 binding intensity with RUNX1 was determined as 1100.

Take GAAACCCCATGGGCAGGATGTGGGTGAGCTGTCTGG: the ETS1 binding intensity stood at 3380 with ETS1 [1] and 5020 with ETS1 [2]. Besides, the RUNX1 binding intensity with RUNX1 turned out to be 1280.

Take CAAGGTTCCTCCGCTTCCTGCCCGCAGGCCGAACCT: the figures for the ETS1 binding intensity with ETS1 [1] and with ETS1 [2] were 956 and 1600, respectively. Besides, the RUNX1 binding intensity in the experiment with RUNX1 turned out to be 1830.

With GCAGCATTTCCTGACTTCTTCGCCCCTGTGGTTGCA, the ETS1 binding intensity in the experiment with ETS1 [1] turned out to be 440; with ETS1 [2], 480. In addition, the RUNX1 binding intensity with RUNX1 was 1690.

Regarding AACAAAGAGAGAGGAAGTGGGTTGGGCGGGGGGGGT, the ETS1 binding intensity with ETS1 [1] was 1880; with ETS1 [2], 1990. Further, the RUNX1 binding intensity with RUNX1 turned out to be 1040.

With GAGACACTCTGCTTCCTGCGGTGGAAGATTCAGTAT, the ETS1 binding intensity with ETS1 [1] was 473; in the experiment with ETS1 [2], 482. Besides, in the experiment with RUNX1, the RUNX1 binding intensity came to 1080.

Take TAGGCTGAAGACTTCCGCCCCGCAGAGGACTTGCCT: the figures for the ETS1 binding intensity with ETS1 [1] and with ETS1 [2] were 1040 and 974, respectively. In addition, the RUNX1 binding intensity with RUNX1 was 1170.

Take GGGCAGGAAGGAAGAGGGCTCCTCCCCACAAGCTCT: the ETS1 binding intensity with ETS1 [1] was 437; in the experiment with ETS1 [2], 492. The RUNX1 binding intensity with RUNX1 stood at 862.

Consider GGTCCGGATGTATAAAGCGCGGCCCCCTGCGGGGAG, for which the ETS1 binding intensity with ETS1 [1] came out at 910; with ETS1 [2], 1020. In the experiment with RUNX1, the RUNX1 binding intensity was 997.

In the case of CCCCGCCTCTTCCGCTTCTGTGGTCTGATCTGCCTG, the ETS1 binding intensity with ETS1 [1] worked out at 704; in the experiment with ETS1 [2], 1040. For the same sequence, in the experiment with RUNX1, the RUNX1 binding intensity is 3860.

As to TCCACATCCTGCTCCTCGGGTTTGCGGCGAGGACTC, the ETS1 binding intensity with ETS1 [1] was found to be 593; in the experiment with ETS1 [2], 1010. Moreover, in the experiment with RUNX1, the RUNX1 binding intensity is 2660.

ATGGAAAGGAAGTCGGTGGGAAACCGCCTCAGCGGT: the ETS1 binding intensity with ETS1 [1] amounted to 797; with ETS1 [2], 1020. Moreover, in the experiment with RUNX1, the RUNX1 binding intensity was determined as 1200.

Turning to AAAGTTGTATAGTGAGGATGTGGTCAAGAACTCACC, the figures for the ETS1 binding intensity with ETS1 [1] and with ETS1 [2] were 577 and 4380, respectively. For the same sequence, the RUNX1 binding intensity with RUNX1 was 1180.

As for GCGGAGCGAGCGGCCGGATGCGGTCACCATAGAGAC, the ETS1 binding intensity was 4210 in the experiment with ETS1 [1] and 25200 with ETS1 [2]. The RUNX1 binding intensity with RUNX1 came out at 8090.

As to CAACCTGCTATAAGGAAGTTAAACCGCAGCTCACCG, the ETS1 binding intensity was found to be 718 with ETS1 [1] and 5980 with ETS1 [2]. Besides, the RUNX1 binding intensity with RUNX1 worked out at 5610.

As for TGTCAGCTGCGTTTCCGCGGTCGCGGGTGAGTGTGC, the figures for the ETS1 binding intensity with ETS1 [1] and in the experiment with ETS1 [2] were 418 and 588, respectively. Besides, the RUNX1 binding intensity in the experiment with RUNX1 came out at 1360.

Regarding GTTGGGCTTTGAGGATGTGGGTTCTAGAAGTTTACA, the ETS1 binding intensity in the experiment with ETS1 [1] came to 928; in the experiment with ETS1 [2], 2120. Moreover, the RUNX1 binding intensity with RUNX1 stood at 1050.

On to AGGTCTCCGGAAGTGGGTCTGCGGCGCGCGGGATGC, for which the ETS1 binding intensity in the experiment with ETS1 [1] was found to be 6040; in the experiment with ETS1 [2] it was 8540. Further, the RUNX1 binding intensity with RUNX1 was 3290.
